Screening results from PubChem BioAssay.
In the library only some 2.8% were active in any assay of this set; here they are far more common.
PAFAH2 FP inh: PAFAH2 enzyme inhibitors, primary screen, biochemical, fluorescence polarization, human. Platelet-activating factor acetylhydrolase 2, cytoplasmic (Homo sapiens), Q99487. recombinant PAFAH2, FP-rhodamine activity probe. inhibition, % at 3.39 µM. 340,000 tested, 0.99% active;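 active = inhibition above the mean over all tested compounds plus 3 SD, cut at about 30% in these data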;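 note: inhibitors block probe labeling of enzyme so polarization drops; 0% = enzyme with DMSO and 100% = wells lacking PAFAH2 protein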
pPAFAH FP inh: pPAFAH enzyme inhibitors, primary screen, biochemical, fluorescence polarization, human; inhibition, % at 3.39 µM; recombinant pPAFAH, FP-rhodamine probe fluorescence polarization; Platelet-activating factor acetylhydrolase (Homo sapiens), Q13093; 330,000 tested, 1.5% active; AID 463082, 2010;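 active = inhibition above the mean inhibition across the screen plus 3 SD, cut at about 25% in these data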;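 note: inhibitors block binding of the rhodamine activity-based probe so polarization drops; 0% = enzyme with DMSO and 100% = wells lacking pPAFAH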
PAFAH1B3 FP inh: PAFAH1B3 enzyme inhibitors, primary screen, biochemical, fluorescence polarization, human | AID 492972, 2010 | 340,000 tested, 0.28% active | inhibition, % at 3.39 µM | recombinant PAFAH1B3, FP-rhodamine probe | Platelet-activating factor acetylhydrolase IB subunit alpha1 (Homo sapiens), Q15102;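 active = inhibition above the screen-wide average of all tested compounds plus 3 SD, cut at about 25% in these data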;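 note: 0% = enzyme with DMSO only and 100% = wells lacking PAFAH1B3 protein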
PAFAH1B2 inh: PAFAH1B2 enzyme inhibitors, primary screen, biochemical, fluorescence polarization, human. Platelet-activating factor acetylhydrolase IB subunit alpha2 (Homo sapiens), P68402. recombinant PAFAH1B2, FP-rhodamine activity probe. inhibition, % at 3.39 µM. 340,000 tested, 1.2% active;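 active = inhibition above the mean of all tested compounds plus 3 SD, cut at about 24% in these data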;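 note: 0% = enzyme with DMSO and 100% = wells lacking PAFAH1B2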
DAGLB inh: DAGLB lipase inhibitors, primary screen, biochemical, fluorescence, HTS | Diacylglycerol lipase-beta (Homo sapiens), Q8NCG7 | HEK293T DAGLB membrane lysate, EnzChek fluorogenic substrate | inhibition, % at 5.17 µM | 340,000 tested, 0.059% active | AID 504411, 2011; in the data active = inhibition above about 34%;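 note: 0% = enzyme with vehicle and 100% = wells lacking enzyme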
Target sequence (Q8NCG7 whole entry, looked up): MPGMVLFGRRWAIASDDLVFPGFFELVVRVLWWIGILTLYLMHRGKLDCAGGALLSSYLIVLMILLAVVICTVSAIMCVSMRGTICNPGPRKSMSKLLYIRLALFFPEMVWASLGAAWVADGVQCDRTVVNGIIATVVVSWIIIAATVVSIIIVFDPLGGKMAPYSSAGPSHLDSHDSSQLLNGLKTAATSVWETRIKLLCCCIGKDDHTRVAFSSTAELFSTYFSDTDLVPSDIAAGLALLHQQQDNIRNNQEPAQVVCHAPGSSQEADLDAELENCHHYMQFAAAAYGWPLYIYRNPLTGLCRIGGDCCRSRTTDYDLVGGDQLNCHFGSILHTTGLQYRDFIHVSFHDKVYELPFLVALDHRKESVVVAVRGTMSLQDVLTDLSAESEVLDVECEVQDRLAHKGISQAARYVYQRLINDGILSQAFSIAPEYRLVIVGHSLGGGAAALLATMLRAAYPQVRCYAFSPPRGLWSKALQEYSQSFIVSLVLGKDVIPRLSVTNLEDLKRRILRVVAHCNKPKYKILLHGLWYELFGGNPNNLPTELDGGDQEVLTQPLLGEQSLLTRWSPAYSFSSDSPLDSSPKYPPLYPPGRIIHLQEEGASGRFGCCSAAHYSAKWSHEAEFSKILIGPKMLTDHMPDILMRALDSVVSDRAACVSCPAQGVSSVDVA
HTRA1 inh: HTRA1 serine protease inhibitors, primary screen, biochemical, fluorescence polarization, HTS. Q92743. recombinant HTRA1, FP-rhodamine activity-based probe. inhibition, % at 5.96 µM. 340,000 tested, 0.5% active. AID 504803, 2011; in the data active = inhibition above about 36%;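 note: 0% = enzyme with DMSO and 100% = wells lacking enzyme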
PAFAH2 FP conf: PAFAH2 enzyme inhibitors, confirmation, biochemical, fluorescence polarization, human. AID 493030, 2011. recombinant PAFAH2, FP-rhodamine activity probe. inhibition, % at 3.39 µM. 2,300 tested, 65% active. shares compounds with PAFAH2 FP inh;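 active = mean inhibition over three repeats above a set limit taken from the earlier primary screen, cut at about 30% in these data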;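 note: inhibitor blocks binding of rhodamine activity probe so polarization falls; 0% = enzyme with DMSO and 100% = wells lacking PAFAH2 protein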
Starred values were filed as active, the others as inactive; . = not tested or not shown.

SMILES | PAFAH2 FP inh | pPAFAH FP inh | PAFAH1B3 FP inh | PAFAH1B2 inh | DAGLB inh | HTRA1 inh | PAFAH2 FP conf
O=C(COC(=O)c1cccs1)NCCc1ccc(F)cc1 | 55* | . | -1 | 1 | -3 | -2 | 49*
COc1cccc(/C=C/C(=O)OCC(=O)NCc2ccc3c(c2)OCO3)c1 | 35* | 2 | 6 | 4 | -5 | -1 | 17
CCN(CCNC(=O)C1CCN(S(=O)(=O)CC)CC1)c1ccccc1 | 5 | 2 | -3 | 1 | 1 | 8 | .
Cc1cc(C)c(OCC(=O)Nc2ccccn2)c([N+](=O)[O-])c1 | 33* | 1 | -1 | 1 | -1 | -5 | 1
CC1(C)CC(=O)N(c2ccc(C#N)cc2)C(=O)C1 | -1 | 5 | 13 | 2 | 0 | 3 | .
COC(=O)C[C@H]1C[C@@H]2c3cc(NC(=O)NC4CCCC4)ccc3O[C@@H]2[C@@H](CO)O1 | . | . | . | . | -4 | 3 | .
Cc1cc(C(=O)OCC(=O)Nc2ccccc2)c(C)o1 | 78* | 4 | 5 | 0 | -2 | 4 | 74*
CN(C(=O)c1ccccc1C(=O)OCC(=O)Nc1cccc(Br)c1)c1ccccc1 | 76* | 2 | -4 | -2 | -3 | -14 | 76*
Cc1ccc(S(=O)(=O)NCC(c2ccccc2)N2CCN(c3ccc(F)cc3)CC2)cc1 (stereo not given) | 1 | . | 9 | 3 | -7 | 5 | .
CCc1ccc(C(=O)OCC(=O)N2CCCCCC2)cc1 | 38* | -4 | 2 | -1 | -2 | 3 | 18
COc1cccc(/C=C/C(=O)OCC(=O)Nc2ccc(Cl)c(S(=O)(=O)N(C)C)c2)c1 | 68* | 2 | -1 | -2 | -3 | -39 | 69*
COc1ccc(C(=O)OCCOc2cccc(Cl)c2)cc1S(=O)(=O)N1CCOCC1 | 35* | 4 | 13 | 8 | -3 | -13 | 19
Cc1c(C)c2c(OCC(=O)NCC(C)C)cc3c(c2oc1=O)CCC(C)(C)O3 | 72* | . | 6 | 4 | -1 | -13 | 52*
O=C1NC(Cc2ccc(O)cc2)c2nc3cc(F)ccc3c(=O)n2-c2cc3ccccc3cc21 (stereo not given) | . | . | . | . | 4 | -68 | .
COc1ccccc1NS(=O)(=O)c1ccc(-c2cnc(C3CC3)o2)cc1 | 24 | -5 | 9 | 4 | 2 | -11 | .
CCCCCC(O)(c1ccc(OC)cc1)C(CN1CCOCC1)c1ccccc1 (stereo not given) | -5 | 4 | 6 | 9 | -11 | -11 | .
Cc1ccc(CNC(=O)COC(=O)c2cc(C)oc2C)cc1 | 10 | 1 | 8 | 7 | -5 | -2 | .
CCOc1ncccc1C(=O)OCC(=O)Nc1ccc2c(c1)OCCO2 | 55* | 21 | 5 | 0 | -5 | 10 | 47*
CCN(c1ccc(NC(=O)COC(=O)/C=C/c2ccco2)cc1)C(C)C | 23 | 10 | 15 | 6 | 1 | 4 | .
CCOc1ccc(C(=O)OCC(=O)NC2CCCC2)cc1OCC | 84* | 14 | 4 | 0 | 2 | 2 | 82*
O=C(O)c1cn(-c2ccc(F)cc2)c2cc(N3CCNCC3)c(F)cc2c1=O | 0 | . | 0 | 2 | 1 | 3 | .
CCc1ccccc1NC(=O)CNC(=O)CCNC(=O)Nc1ccccc1 | 6 | 1 | 5 | 4 | -1 | -4 | .
COc1ccc(-n2c(=S)[nH]c3cc(C(=O)NCCCN4CCOCC4)ccc3c2=O)cc1OC | 6 | 2 | -3 | 0 | 0 | 0 | .
